Assay results taken from PubChem BioAssay (NCI).
About 79,000 compounds went through this panel and 15% of them were active in at least one assay; those are over-represented in the sample as a whole. The source made the active and inactive calls. Cut-off read from the data, not from the text of the source: active = growth inhibition above about 70%; inactive = the rest.

Tests used:
[1] = NCI Yeast Anticancer Drug Screen. Data for the wt2 strain (AID 169);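 note: 0% = growth of vehicle-treated yeast cultures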; conditions: S. cerevisiae wt2 strain growth inhibition, hits give high values
Summary of the method: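 Read-out: growth inhibition versus vehicle-treated control cultures after compound exposure of the yeast strain.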

[2] = NCI Yeast Anticancer Drug Screen. Data for the mlh1 strain (AID 171);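 note: 0% = growth of vehicle-treated control cultures of the same strain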; conditions: S. cerevisiae mlh1 strain growth inhibition, hits give high values
Summary of the method: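 Read-out: growth inhibition versus vehicle controls. Strain: engineered yeast with a defined DNA repair or cell cycle defect, compound-treated.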

[3] = NCI Yeast Anticancer Drug Screen. Data for the sgs1 strain (AID 173);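 note: 0% = growth of vehicle-only control cultures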; conditions: S. cerevisiae sgs1 mutant, hits give high values
Summary of the method: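 Read-out: yeast growth inhibition relative to vehicle controls, following compound exposure of a strain with a defined DNA repair/cell cycle alteration.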

[4] = NCI Yeast Anticancer Drug Screen. Data for the mlh1 rad18 strain (AID 175); conditions: S. cerevisiae mlh1 rad18 strain growth inhibition, hits give high values
Summary of the method: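 Yeast w/ defined DNA-repair lesions; compound exposure; growth vs vehicle controls → % inhibition.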

[5] = NCI Yeast Anticancer Drug Screen. Data for the rad52 strain (AID 147);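 note: 0% = growth of vehicle-treated control cultures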; conditions: S. cerevisiae rad52 mutant growth inhibition, hits give high values
Summary of the method: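 Read-out: growth inhibition versus vehicle-treated controls. Cells were a DNA repair-deficient yeast strain treated with compounds.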

[6] = NCI Yeast Anticancer Drug Screen. Data for the wt1 strain (AID 149);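 note: 0% = growth of vehicle-treated wt1 cultures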; conditions: S. cerevisiae wt1 strain (SPY 50644) growth inhibition, hits give high values
Summary of the method: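 Measured: growth of wt1 yeast under compound versus vehicle treatment, reported as inhibition.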

[7] = NCI Yeast Anticancer Drug Screen. Data for the rad50EPP+ strain (AID 151);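 note: 0% = growth of vehicle-treated control cultures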; conditions: S. cerevisiae rad50 mutant strain, hits give high values
Summary of the method: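 Growth inhibition read against vehicle controls in rad50EPP+ yeast, a strain altered in DNA damage repair, after compound exposure.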

[8] = NCI Yeast Anticancer Drug Screen. Data for the mgt1 strain (AID 153); conditions: S. cerevisiae mgt1 mutant growth inhibition, hits give high values
Summary of the method: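 mgt1 yeast grown with test compound; read-out is growth inhibition versus vehicle-treated cultures.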

[9] = NCI Yeast Anticancer Drug Screen. Data for the rad50 strain (AID 155);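 note: 0% = growth of vehicle-only cultures of the same strain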; conditions: S. cerevisiae rad50 strain growth inhibition, hits give high values
Summary of the method: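 Growth of the mutant yeast was measured after compound exposure and referenced to vehicle-treated cultures.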

[10] = NCI Yeast Anticancer Drug Screen. Data for the mec2-1 strain (AID 157); conditions: S. cerevisiae mec2-1 strain, hits give high values
Summary of the method: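 Yeast mec2-1 mutant treated with compound. Readout: growth inhibition vs vehicle controls.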

[11] = NCI Yeast Anticancer Drug Screen. Data for the rad14 strain (AID 159);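 note: 0% = growth of vehicle-treated control cultures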; conditions: S. cerevisiae rad14 strain growth inhibition, hits give high values
Summary of the method: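 Here, inhibition of yeast growth was measured after compound exposure, using a strain with a genetic defect in DNA damage repair and vehicle-treated cultures as the reference.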

[12] = NCI Yeast Anticancer Drug Screen. Data for the sgs1 mgt1 strain (AID 161);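 note: 0% = growth of cultures given vehicle only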; conditions: S. cerevisiae sgs1 mgt1 strain, hits give high values
Summary of the method: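 Read-out: growth inhibition vs vehicle controls. Cells: mutant yeast strain deficient in DNA damage repair.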

[13] = NCI Yeast Anticancer Drug Screen. Data for the CLN2oe strain (AID 163);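 note: 0% = growth of vehicle-only control cultures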; conditions: S. cerevisiae CLN2oe strain, hits give high values
Summary of the method: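 Read-out: yeast growth inhibition, expressed relative to vehicle-only controls. The strain bears an engineered cell-cycle alteration.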

[14] = NCI Yeast Anticancer Drug Screen. Data for the cln2 rad14 strain (AID 165);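 note: 0% = growth equal to vehicle treated cultures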; conditions: S. cerevisiae cln2 rad14 strain, hits give high values
Summary of the method: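 cln2 rad14 yeast strain; compound exposure; growth inhibition read vs vehicle controls.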

[15] = NCI Yeast Anticancer Drug Screen. Data for the bub3 strain (AID 167); conditions: S. cerevisiae bub3 mutant strain, hits give high values
Summary of the method: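 Whole-cell yeast assay. The mutant strain was incubated with compounds, and growth inhibition was determined by comparison with vehicle-treated cells.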

[16] = NCI Yeast Anticancer Drug Screen. Data for the rad18 strain (AID 177); conditions: S. cerevisiae rad18 mutant growth inhibition, hits give high values
Summary of the method: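 Readout: growth inhibition vs vehicle controls. Cells: genetically altered yeast strain, DNA repair defect.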

[17] = at 5.0 µM (retest, dose inferred, filed as 0.5)
[18] = at 50.0 µM (retest, dose inferred, filed as 5.0)

Measured: growth inhibition

Cc1cc(C)c(N2C(=O)CC(Sc3ccccc3N)C2=O)c(C)c1 (centres undefined)
inactive: [1]; at 1.2 µM -14% | [1]; at 3.7 µM -19% | [1]; at 11.0 µM -1% | [1]; at 33.0 µM -8% | [1]; at 100.0 µM 19% | [2]; at 1.2 µM -33% | [2]; at 3.7 µM -27% | [2]; at 11.0 µM -27% | [2]; at 33.0 µM -23% | [2]; at 100.0 µM 1% | [3]; at 1.2 µM -37% | [3]; at 3.7 µM -41% | [3]; at 11.0 µM -34% | [3]; at 33.0 µM -28% | [3]; at 100.0 µM -21% | [4]; [17] 24% | [4]; [18] 44% | [4]; at 50.0 µM 34.3%

O=C1c2cccc3cc([N+](=O)[O-])cc(c23)C(=O)N1CCN1CCCC1
inactive: [5]; at 1.2 µM 33% | [5]; at 3.7 µM 61% | [5]; at 11.0 µM 63% | [6]; at 1.2 µM 8% | [6]; at 3.7 µM 8% | [6]; at 11.0 µM 0% | [6]; at 33.0 µM 3% | [6]; at 100.0 µM 25% | [7]; at 1.2 µM 13% | [7]; at 3.7 µM 23% | [7]; at 11.0 µM 39% | [8]; at 1.2 µM -6% | [8]; at 3.7 µM 10% | [8]; at 11.0 µM 8% | [8]; at 33.0 µM 7% | [8]; at 100.0 µM 44% | [9]; at 1.2 µM 16% | [9]; at 3.7 µM 48% | [9]; [17] 11% | [9]; at 11.0 µM 62% | [9]; at 50.0 µM 66.7% | [10]; at 1.2 µM 5% | [10]; at 3.7 µM 5% | [10]; [17] 11% | [10]; at 11.0 µM -3% | [10]; at 33.0 µM -4% | [10]; [18] 30% | [10]; at 50.0 µM 28.1% | [10]; at 100.0 µM 38% | [11]; at 1.2 µM 12% | [11]; at 3.7 µM 11% | [11]; at 11.0 µM 14% | [11]; at 33.0 µM 5% | [11]; at 100.0 µM 28% | [12]; [17] 8% | [12]; [18] 12% | [12]; at 50.0 µM -14.2% | [13]; at 1.2 µM 7% | [13]; at 3.7 µM 25% | [13]; at 11.0 µM 25% | [13]; at 33.0 µM 39% | [13]; at 100.0 µM 61% | [14]; [17] 9% | [14]; [18] 36% | [14]; at 50.0 µM -15.8% | [15]; at 1.2 µM 9% | [15]; at 3.7 µM 20% | [15]; [17] 9% | [15]; at 11.0 µM 13% | [15]; at 33.0 µM 17% | [15]; [18] 12% | [15]; at 50.0 µM -11.2% | [15]; at 100.0 µM 35% | [1]; at 1.2 µM -11% | [1]; at 3.7 µM 0% | [1]; at 11.0 µM 12% | [1]; at 33.0 µM 7% | [1]; at 100.0 µM 19% | [2]; at 1.2 µM 0% | [2]; at 3.7 µM 20% | [2]; at 11.0 µM -4% | [2]; at 33.0 µM 18% | [2]; at 100.0 µM 39% | [3]; at 1.2 µM 0% | [3]; at 3.7 µM 0% | [3]; at 11.0 µM 2% | [3]; at 33.0 µM 19% | [3]; at 100.0 µM 50% | [4]; [17] 3% | [4]; [18] 18% | [4]; at 50.0 µM -41.9%
active: [5]; at 33.0 µM 90% | [5]; at 100.0 µM 94% | [7]; at 33.0 µM 73% | [7]; at 100.0 µM 83% | [9]; at 33.0 µM 88% | [9]; [18] 95% | [9]; at 100.0 µM 91%

COc1ccc2oc(-c3ccc(Cl)cc3)c(N3CCN(C)CC3)c2c1
active: [5]; at 11.0 µM 91% | [5]; at 33.0 µM 98% | [5]; at 100.0 µM 99% | [6]; at 33.0 µM 99% | [6]; at 100.0 µM 99% | [7]; at 33.0 µM 99% | [7]; at 100.0 µM 99% | [8]; at 11.0 µM 99% | [8]; at 33.0 µM 100% | [8]; at 100.0 µM 99% | [9]; [17] 79% | [9]; at 11.0 µM 94% | [9]; at 33.0 µM 99% | [9]; [18] 99% | [9]; at 100.0 µM 99% | [10]; at 11.0 µM 87% | [10]; at 33.0 µM 98% | [10]; [18] 100% | [10]; at 100.0 µM 99% | [11]; at 11.0 µM 99% | [11]; at 33.0 µM 99% | [11]; at 100.0 µM 99% | [12]; [18] 100% | [13]; at 11.0 µM 98% | [13]; at 33.0 µM 99% | [13]; at 100.0 µM 98% | [14]; [18] 98% | [14]; at 50.0 µM 99.5% | [15]; at 11.0 µM 98% | [15]; at 33.0 µM 99% | [15]; [18] 99% | [15]; at 100.0 µM 99% | [1]; at 11.0 µM 97% | [1]; at 33.0 µM 99% | [1]; at 100.0 µM 99% | [2]; at 11.0 µM 90% | [2]; at 33.0 µM 99% | [2]; at 100.0 µM 99% | [3]; at 11.0 µM 96% | [3]; at 33.0 µM 99% | [3]; at 100.0 µM 99% | [4]; [18] 99% | [16]; at 11.0 µM 91% | [16]; at 33.0 µM 99% | [16]; at 100.0 µM 99%
inactive: [5]; at 1.2 µM -1% | [5]; at 3.7 µM 0% | [6]; at 1.2 µM -1% | [6]; at 3.7 µM -3% | [6]; at 11.0 µM 30% | [7]; at 1.2 µM -1% | [7]; at 3.7 µM -4% | [7]; at 11.0 µM 28% | [8]; at 1.2 µM -2% | [8]; at 3.7 µM -1% | [9]; at 1.2 µM -3% | [9]; at 3.7 µM 0% | [9]; at 50.0 µM 56.3% | [10]; at 1.2 µM -3% | [10]; at 3.7 µM -3% | [10]; [17] 9% | [10]; at 50.0 µM 54.7% | [11]; at 1.2 µM 0% | [11]; at 3.7 µM 13% | [12]; [17] 23% | [12]; at 50.0 µM 58.5% | [13]; at 1.2 µM -6% | [13]; at 3.7 µM -5% | [14]; [17] 17% | [15]; at 1.2 µM -3% | [15]; at 3.7 µM -6% | [15]; [17] 17% | [15]; at 50.0 µM 62.1% | [1]; at 1.2 µM 0% | [1]; at 3.7 µM -3% | [2]; at 1.2 µM -2% | [2]; at 3.7 µM 0% | [3]; at 1.2 µM -1% | [3]; at 3.7 µM 0% | [4]; [17] 59% | [4]; at 50.0 µM 51.5% | [16]; at 1.2 µM 1% | [16]; at 3.7 µM 4%
